Drawing on PubChem BioAssay (NCI), this text covers growth for nine molecules.

Common to all, as to test: NCI-60 one-dose screen, 48 h (100 = growth as untreated, 0 = no growth, -100 = all killed)
Experiment [1] relates to HCT-15 colon. The settings on record: 10 µM unless noted.
In experiment [2] the test system is HT29 colon. As to conditions: 10 µM unless noted.
Experiment [3] relates to SNB-75 CNS. The settings on record: 10 µM unless noted.
The subject of experiment [4] is SNB-19 CNS. The settings on record: 10 µM unless noted.
Experiment [5] relates to U251 CNS. The settings on record: 10 µM unless noted.
Experiment [6] relates to PC-3 prostate. As to conditions: 10 µM unless noted.
Experiment [7] concerns UACC-62 melanoma. The settings on record: 10 µM unless noted.
In experiment [8] the test system is LOX IMVI melanoma. As to conditions: 10 µM unless noted.
Experiment [9] deals with SK-MEL-28 melanoma. The settings on record: 10 µM unless noted.
Experiment [10] relates to SK-MEL-2 melanoma. As to conditions: 10 µM unless noted.
Experiment [11] concerns EKVX NSCLC. The settings on record: 10 µM.
Experiment [12] concerns SN12C renal. The settings on record: 10 µM unless noted.
The test system of experiment [13] is UO-31 renal. As to conditions: 10 µM unless noted.
Experiment [14] concerns TK-10 renal. The settings on record: 10 µM unless noted.
For experiment [15], the system named is ACHN renal. The settings on record: 10 µM unless noted.
The test system of experiment [16] is A498 renal. As to conditions: 10 µM unless noted.
For experiment [17], the system named is CCRF-CEM leukemia. The settings on record: 10 µM.
Experiment [18] deals with MOLT-4 leukemia. As to conditions: 10 µM unless noted.
For experiment [19], the system named is SK-MEL-5 melanoma. The settings on record: 10 µM unless noted.
For experiment [20], the system named is CAKI-1 renal. As to conditions: 10 µM unless noted.

Compounds without any hit were thinned out: in the full panel of roughly 83,000, 20% have a hit.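 Method: cells in 96-well plates; compound added at one concentration; 48 h incubation; percent growth measured; values under 10 scored active.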 A number with no mark means an inactive call. The source made the active and inactive calls.

On to `Cc1cc2c(-c3nc4ccccc4[nH]3)c(O)c(O)cc2c(O)c1-c1c(C)cc2c(-c3nc4ccccc4[nH]3)c(O)c(O)cc2c1O`, for which the growth in [1] was 11.9%; in experiment [2], 10.5%; in experiment [3] it was 5.43% (active); in experiment [4], 7.78% (active); in experiment [5], -58.7% (active); in experiment [6] it was 6.02% (active). Besides, the growth in experiment [7] was -16.6% (active); in experiment [8], -26.5% (active); in experiment [9] it was 19.8%; in experiment [10], 7.6% (active); in [11], 8.33% (active); in experiment [12] it was 9.17% (active). In addition, the growth in experiment [13] is -30.6% (active); in experiment [14] it was -6.24% (active); in [15], 1.78% (active); in [16], -3.57% (active); in [17], 3.98% (active); in experiment [18], 2.22% (active).

On to `CNc1ccc(Nc2ccc(S(=O)(=O)O)cc2)c2c1C(=O)c1ccccc1C2=O`, for which the growth was 98.6% in experiment [1]; 105% in experiment [2]; 101% in experiment [3]; 104% in experiment [4]; 96.6% in experiment [5]; 101% in [6]. Moreover, the growth in experiment [19] is 99.9%; in experiment [7], 94.6%; in [8], 88.2%; in experiment [10], 130%; in experiment [13], 102%; in [14], 126%. Also, the growth in experiment [15] was 98.7%; in experiment [20], 91.9%; in experiment [16], 113%; in [17] it was 89.2%; in experiment [18], 106%.

For the molecule `COc1cc(/C(=C2/O[C@@H]([C@H]3COC(C)(C)O3)[C@H]3OC(C)(C)O[C@@H]23)c2ccc3c(c2)OCO3)cc(OC)c1OC`, the growth in experiment [1] was 91.3%; in [2], 68.4%; in [3] it was 51.8%; in [4], 75.7%; in experiment [5] it was 47.1%; in [6], 82.9%. For the same molecule, the growth was 71.2% in experiment [19]; 76.1% in [7]; 47% in experiment [8]; 74.3% in [11]; 59.9% in experiment [12]; 70.7% in experiment [14]. Besides, the growth in [15] was 26.4%; in experiment [20], 68.6%; in [17], 93.1%; in experiment [18], 106%.

Regarding `COc1ccc(/C=C(/C(=O)N2CCN(c3ccc(C)cc3)CC2)c2cc(OC)c(OC)c(OC)c2)cc1N`, the growth in [1] was 11.8%; in experiment [2], 3.34% (active); in experiment [3], 9.7% (active); in experiment [4], 33.6%; in [5], 22%; in [6], 9.56% (active). Moreover, the growth in experiment [7] is 40%; in experiment [8], 22.2%; in [9], 54.3%; in [10] it was 23.7%; in experiment [11], 45.5%; in experiment [12], 28.8%. The growth is 51.2% in experiment [13]; 76.7% in [14]; 30.5% in experiment [15]; -11.1% (active) in [16]; 13.4% in [17]; 17.5% in [18].

Take `Oc1ccc2ccccc2c1/C=N\Nc1ccccn1`: the growth in experiment [1] was 28.7%; in [2] it was 111%; in experiment [3] it was -7.53% (active); in [4] it was 27.8%; in experiment [5], 21.3%; in experiment [6] it was 45.1%. Also, the growth in experiment [7] was 0.907% (active); in experiment [8], -4.69% (active); in experiment [9], 38.9%; in [10] it was 19.3%; in experiment [11] it was -6.82% (active); in experiment [12], 22.4%. The growth in experiment [13] was -24.7% (active); in experiment [14], 58.3%; in [15], 6.56% (active); in [20], -26.4% (active); in experiment [17], 8.91% (active); in experiment [18] it was 5.28% (active).

`N=C(c1ccccc1)N(Cc1ccccc1)Cc1ccccc1`: the growth was 74.8% in experiment [1]; 53.4% in experiment [2]; 97.7% in experiment [3]; 99.8% in [4]; 96.7% in experiment [5]; 81.5% in [6]. In addition, the growth in [19] was 104%; in experiment [7] it was 87.3%; in experiment [10], 85.4%; in experiment [13], 72.6%; in [14], 106%; in experiment [15], 93.7%. Also, the growth in experiment [20] is 89.8%; in experiment [16] it was 96%; in experiment [18], 86.3%.

Take `O=C(O)c1ccc(Br)nc1`: the growth was 97.8% in [1]; 96.1% in experiment [2]; 81.7% in experiment [3]; 95.3% in experiment [4]; 93.8% in [5]; 97.3% in [6]. Also, the growth was 95.8% in experiment [7]; 97.2% in [8]; 104% in [9]; 96.1% in experiment [10]; 95.6% in [11]; 98.1% in experiment [12]. Also, the growth is 86.3% in experiment [13]; 86.8% in [14]; 103% in [15]; 95.7% in [17]; 99.8% in [18].

Consider `Cc1cc(CSc2ccc(Cl)cc2)ccc1N`, for which the growth in [1] was 98.3%; in [2], 106%; in [3], 87.3%; in experiment [4] it was 84.3%; in experiment [5], 78.6%; in experiment [6] it was 76.5%. In addition, the growth in experiment [7] is 90.5%; in [8], 98.6%; in [9], 111%; in experiment [10], 99.7%; in experiment [11] it was 85.8%; in experiment [12] it was 42%. The growth was 29.4% in experiment [13]; 101% in [14]; 102% in experiment [15]; 95.1% in [20]; 99.7% in experiment [16]; 3.59% (active) in experiment [17]. Further, the growth in experiment [18] is 49.7%.

Take `N#Cc1ccc(NC2c3ccccc3CC2O)cc1` (stereo unspecified): the growth in experiment [1] is 101%; in experiment [2] it was 110%; in experiment [3] it was 91.5%; in [4], 109%; in experiment [5], 113%; in [6], 98.8%. Besides, the growth in [19] is 102%; in [7], 99.1%; in [9] it was 109%; in experiment [10], 103%; in [11] it was 114%; in [13], 83.1%. The growth was 119% in [14]; 104% in experiment [15]; 106% in experiment [20]; 115% in [16]; 94.6% in [17]; 91.5% in experiment [18].
